Common to all, as to experiment: NCI-60 one-dose screen, 48 h (100 = growth as untreated, 0 = no growth, -100 = all killed)
One experiment relates to T-47D breast. The note with it: 10 µM.
For the next experiment, the system named is BT-549 breast. The note with it: 10 µM.
The next experiment deals with MDA-MB-435 melanoma. Particulars: 10 µM.
In the next experiment the test system is SW-620 colon. The note with it: 10 µM.
The next experiment relates to MCF7 breast. Particulars: 10 µM unless noted.
The subject of the next experiment is HCT-116 colon. The note with it: 10 µM.
The next experiment concerns HCC-2998 colon. Particulars: 10 µM.
The test system of the next experiment is KM12 colon. The note with it: 10 µM.

About 83,000 compounds went through this panel and 20% of them were active in at least one assay; those are over-represented in the sample as a whole.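 96-well plates, one dose, 48 hours. Percent growth reported; active if below 10.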 Unmarked numbers belong to inactive results. Calls of active or inactive are those of the source.

`O=c1cc(-c2ccccc2)[nH]c(=S)[nH]1`: the growth in the experiment with T-47D breast is 107%; with BT-549 breast, 97.5%; in the experiment on MDA-MB-435 melanoma it was 104%; with SW-620 colon, 104%; with MCF7 breast, 95.3%; with HCT-116 colon it was 101%. The growth was 104% with HCC-2998 colon and 96.7% in the experiment with KM12 colon.

Take `C/C(=C\c1cc(Cl)ccc1OCC(=O)O)[N+](=O)[O-]`: the growth was 85.9% in the experiment on T-47D breast; 117% with BT-549 breast; 105% with MDA-MB-435 melanoma; 114% with SW-620 colon; 90.4% in the experiment with MCF7 breast; 109% in the experiment on HCT-116 colon. The growth in the experiment with HCC-2998 colon was 111%; in the experiment on KM12 colon, 105%.

As for `C=C[Si](OC(C)=O)(OC(C)=O)OC(C)=O`, the growth in the experiment with T-47D breast is 93.6%; with BT-549 breast it was 95.9%; with MDA-MB-435 melanoma it was 99.6%; in the experiment on SW-620 colon it was 101%; in the experiment with MCF7 breast, 92.9%; in the experiment on HCT-116 colon, 100%. Moreover, the values for the growth in the experiment on HCC-2998 colon and with KM12 colon were 103% and 104%, respectively.

Consider `O=C(Nc1ccccc1)OCCc1ccccc1`, for which the growth is 104% with T-47D breast; 98.1% in the experiment on BT-549 breast; 99% in the experiment on MDA-MB-435 melanoma; 106% with SW-620 colon; 93.7% in the experiment on MCF7 breast; 109% in the experiment on HCT-116 colon. Besides, the growth is 99.7% with HCC-2998 colon and 111% in the experiment with KM12 colon.

On to `CCCCCC(C)(CC(=O)O)CC(=O)O`, for which the growth in the experiment on T-47D breast was 104%; with BT-549 breast it was 113%; in the experiment on MDA-MB-435 melanoma it was 107%; in the experiment on SW-620 colon it was 106%; in the experiment with MCF7 breast, 90%; with HCT-116 colon, 112%. Further, the growth is 113% in the experiment with HCC-2998 colon and 115% in the experiment with KM12 colon.

As to `COc1cc(CN)ccc1O`, the growth with T-47D breast is 94.5%; in the experiment on BT-549 breast, 95%; with MDA-MB-435 melanoma, 99.5%; in the experiment with SW-620 colon, 103%; with MCF7 breast, 83.7%; in the experiment with HCT-116 colon, 103%. Moreover, the results for the growth with HCC-2998 colon and in the experiment with KM12 colon were 86.3% and 104%, respectively.

In the case of `CCN(CC)C(=O)/C=C(/C)c1ccccc1`, the growth in the experiment with T-47D breast is 102%; in the experiment with BT-549 breast, 94.5%; in the experiment on MDA-MB-435 melanoma, 108%; in the experiment with SW-620 colon, 102%; with MCF7 breast, 102%; in the experiment with HCT-116 colon it was 106%. Also, the growth is 88.6% in the experiment with HCC-2998 colon and 111% in the experiment on KM12 colon.

As to `CC(C)C(C#N)(C(C)C)C(C)C`, the growth in the experiment with T-47D breast is 104%; in the experiment on BT-549 breast it was 102%; in the experiment with MDA-MB-435 melanoma it was 96.3%; in the experiment with SW-620 colon it was 101%; in the experiment with MCF7 breast it was 97.7%; in the experiment with HCT-116 colon, 103%. In addition, the growth in the experiment with HCC-2998 colon is 110%; in the experiment on KM12 colon, 103%.

As for `COC(=O)/C=C/C(=O)NC(N)=O`, the growth was 95.3% in the experiment on T-47D breast; 99.4% in the experiment on BT-549 breast; 99% with MDA-MB-435 melanoma; 103% in the experiment with SW-620 colon; 94.8% in the experiment with MCF7 breast; 103% in the experiment on HCT-116 colon. Moreover, the growth with HCC-2998 colon was 122%; in the experiment with KM12 colon, 102%.

For `COc1cc2cc(OC(C)=O)c3cc4c(cc3c2c(OC)c1OC)OCO4`, the growth in the experiment with T-47D breast is 106%; in the experiment on BT-549 breast, 104%; in the experiment with MDA-MB-435 melanoma, 102%; in the experiment with SW-620 colon, 96.9%; in the experiment with MCF7 breast, 93.6%; with HCT-116 colon it was 104%. For the same molecule, the growth in the experiment on HCC-2998 colon is 107%; in the experiment with KM12 colon, 99.8%.

With `COc1cc2nn(-c3ccccc3N)nc2cc1OC`, the growth in the experiment on T-47D breast is 93.6%; in the experiment with BT-549 breast, 81.3%; in the experiment on MDA-MB-435 melanoma, 96.8%; with SW-620 colon it was 105%; with MCF7 breast it was 90.7%; with HCT-116 colon it was 103%. For the same molecule, the growth in the experiment on HCC-2998 colon was 95.8%; in the experiment with KM12 colon, 103%.

`CC1CC(O)CC(C)(C)C1` (stereo not drawn): the growth with T-47D breast was 104%; with BT-549 breast it was 102%; with MDA-MB-435 melanoma, 101%; with SW-620 colon, 110%; with MCF7 breast, 101%; in the experiment with HCT-116 colon it was 99.8%. Also, the growth in the experiment on HCC-2998 colon is 109%; with KM12 colon, 90.3%.

For the molecule `Cc1cc(O)ccc1O`, the growth in the experiment with T-47D breast was 101%; in the experiment on BT-549 breast, 83.5%; in the experiment on MDA-MB-435 melanoma, 97.7%; with SW-620 colon, 117%; in the experiment with MCF7 breast, 94.7%; with HCT-116 colon, 96.4%. For the same molecule, the figures for the growth in the experiment with HCC-2998 colon and with KM12 colon were 121% and 105%, respectively.

For `CCOC(=O)Nc1cc2c(c(N)n1)N=C(c1ccccc1)CO2`, the growth in the experiment with T-47D breast was 72.3%; with BT-549 breast it was 49.7%; with MDA-MB-435 melanoma, 4.31% (active); in the experiment on SW-620 colon it was 26.2%; with MCF7 breast, 20.4%; in the experiment with HCT-116 colon, 6.32% (active). The growth is 23.5% in the experiment on HCC-2998 colon and 5.46% (active) in the experiment on KM12 colon.

For the molecule `CN(C)c1ccc2nc3ccc(=N)cc-3sc2c1`, the growth in the experiment with T-47D breast was 19.1%; in the experiment with BT-549 breast, 51.6%; with MDA-MB-435 melanoma, -59.8% (active); with SW-620 colon, 23.5%; with MCF7 breast it was 23.9%; in the experiment on HCT-116 colon, 16.7%. Further, the growth in the experiment with HCC-2998 colon was 67.4%; with KM12 colon it was 38%.

For `COC(=O)Nc1nc2ccc(C(=O)c3ccc(F)cc3)cc2[nH]1`, the growth in the experiment on T-47D breast was 112%; in the experiment on BT-549 breast it was 32%; with MDA-MB-435 melanoma, -60.2% (active); with SW-620 colon it was 24.8%; with MCF7 breast, 15.6%; with HCT-116 colon it was 14.2%. Moreover, the growth was 16.1% with HCC-2998 colon and -4.55% (active) in the experiment on KM12 colon.

For the origin of these results see PubChem BioAssay (NCI).
